The list is not random: actives were taken first. Their share in the collection is about 2.9%.
EBNA-1 inhibitor: blocks EBNA-1 binding to DNA. hit rate 0.34% among 300,000. inhibition, % at 14.8 µM. EBNA-1 DNA binding, fluorescence polarization; in the data active = inhibition above about 28%
PAFAH2 FP inh: PAFAH2 (human) inhibition; Q99487; recombinant PAFAH2, FP-rhodamine activity probe, fluorescence polarization; inhibition, % at 3.39 µM; hit rate 0.99% among 340,000;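 active = inhibition above the mean over all tested compounds plus 3 SD, cut at about 30% in these data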;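 also: inhibitors block probe labeling of enzyme so polarization drops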
PAFAH1B3 inh: blocks human PAF acetylhydrolase 1B catalytic subunit 3; Q15102; recombinant PAFAH1B3, FP-rhodamine probe, fluorescence polarization; inhibition, % at 3.39 µM; hit rate 0.28% among 340,000; AID 492972;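 active = inhibition above the screen-wide average of all tested compounds plus 3 SD, cut at about 25% in these data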
Target sequence (Q15102 whole entry, looked up): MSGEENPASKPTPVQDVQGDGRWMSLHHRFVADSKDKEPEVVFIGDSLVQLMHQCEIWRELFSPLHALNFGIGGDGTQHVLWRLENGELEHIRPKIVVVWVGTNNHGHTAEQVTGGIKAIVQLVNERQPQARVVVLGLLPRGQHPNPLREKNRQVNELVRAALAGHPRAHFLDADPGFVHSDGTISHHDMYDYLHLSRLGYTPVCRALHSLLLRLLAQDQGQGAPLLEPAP
ZTA DNA inh: blocks Epstein-Barr virus ZTA, an EBNA-1 counter-screen; inhibition, % at 11 µM; hit rate 0.15% among 320,000; ZTA-DNA binding, fluorescence polarization; in the data active = inhibition above about 33%
Target sequence (P03206 whole entry, looked up): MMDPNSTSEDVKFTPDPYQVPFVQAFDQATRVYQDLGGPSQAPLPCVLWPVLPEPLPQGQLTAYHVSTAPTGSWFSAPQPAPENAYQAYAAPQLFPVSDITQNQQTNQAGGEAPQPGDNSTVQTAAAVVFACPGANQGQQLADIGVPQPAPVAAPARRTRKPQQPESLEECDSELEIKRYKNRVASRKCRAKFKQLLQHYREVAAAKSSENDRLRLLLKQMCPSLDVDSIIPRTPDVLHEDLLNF
rCAG RNA binder: molecules binding r(CAG) RNA repeats; hit rate 1.3% among 370,000; inhibition, % at 3 µM; r(CAG) RNA repeat, TO-PRO-1 dye displacement fluorescence;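 active = inhibition above the plate cutoff, the mean of all test compounds on that plate plus 3 SD, cut at about 35% in these data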;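 also: higher means more dye released from RNA so lower well fluorescence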
PAFAH1B2 inh: inhibitors of human PAFAH1B2; recombinant PAFAH1B2, FP-rhodamine activity probe, fluorescence polarization; inhibition, % at 3.39 µM; hit rate 1.2% among 340,000;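 active = inhibition above the mean of all tested compounds plus 3 SD, cut at about 24% in these data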
PAFAH2 confirm: PAFAH2 (human) inhibition, confirmed | shares compounds with PAFAH2 FP inh | recombinant PAFAH2, FP-rhodamine activity probe, fluorescence polarization | inhibition, % at 3.39 µM | hit rate 65% among 2,300 | AID 493030;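 active = mean inhibition over three repeats above a set limit taken from the earlier primary screen, cut at about 30% in these data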;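 also: inhibitor blocks binding of rhodamine activity probe so polarization falls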
Numbers stand for hits; 0 = inactive; - = no result shown.

SMILES	EBNA-1 inhibitor	PAFAH2 FP inh	PAFAH1B3 inh	ZTA DNA inh	rCAG RNA binder	PAFAH1B2 inh	PAFAH2 confirm
NC(=O)Nc1ccc(C(=O)OCC(=O)NC2CCCCC2)cc1	0	81.2	0	0	0	0	80.2
C[C@H](CO)N1C[C@H](C)[C@@H](CN(C)S(=O)(=O)c2ccc(F)cc2)Oc2ccc(NC(=O)CCN3CCOCC3)cc2C1=O	-	0	0	-	0	0	-
CC(=O)Nc1ccc(C(=O)OCC(=O)Nc2ccccc2F)cc1	0	69.0	0	0	0	0	70.0
COC(=O)c1sccc1-c1ccc(/C=N/OC(=O)c2cccs2)o1	0	50	0	0	0	0	0
COC(=O)C(=Cc1ccc(-c2ccsc2C(=O)OC)o1)C(=O)OC	0	0	0	0	0	0	-
Cc1cccc(NC(=O)COC(=O)c2cc(C)oc2C)c1	0	74.7	0	0	0	0	78.8
Cc1cc(N2C(=O)C(O)=C(C(=O)c3ccco3)C2c2cccc(O)c2)no1 (stereo not drawn)	0	0	0	0	0	0	-
O=C(COC(=O)/C=C/c1ccc(F)cc1)Nc1cccc(S(=O)(=O)N2CCCC2)c1	0	52.6	0	0	0	0	43.9
O=c1c(OCc2ccccc2)cccn1Cc1ccccc1	-	-	-	-	0	-	-
Cn1c(=O)c2nc(Cl)c(-c3ccccc3)nc2n(C)c1=O	0	33.4	0	0	0	0	38.4
Cc1ccc(NC(=S)Nc2ccc(S(=O)(=O)N3CCOCC3)cc2)cc1S(=O)(=O)N1CCOCC1	0	0	0	0	0	0	-
COc1ccc([N+](=O)[O-])cc1NC(=O)COC(=O)C1CC1	0	49.0	0	0	0	0	0
O=C(OC12CCCN(C1)/C(=C/c1ccncc1)C2)c1ccccc1 (stereo not drawn)	-	-	-	-	0	-	-
COc1ccc(C(=O)OCC(=O)Nc2ccc(Cl)c(C(F)(F)F)c2)c(OC)c1OC	0	68	0	0	0	0	77
COC(=O)c1ccc(CN2CC3CC(c4ccccc4)N4CCCC34C2=O)cc1 (stereo not drawn)	-	-	-	-	0	-	-
Cc1cc(C(=O)OCC(=O)Nc2ccccc2C#N)c(C)o1	-	43.2	0	-	0	0	32.1
COc1ccc(C(=O)OCC(=O)c2ccc[nH]2)cc1	-	39.9	0	0	0	0	30.7
CCNc1ccc(C(=O)OCC(=O)NC(C)c2ccccc2)cc1[N+](=O)[O-] (stereo not drawn)	0	83	0	0	0	0	73
O=C(COC(=O)/C=C/c1ccc(OC(F)F)cc1)Nc1cccc(S(=O)(=O)N2CCOCC2)c1	-	53.1	0	-	0	0	39.7
O=C(NNC(=O)c1ccc(NC(=O)c2ccccc2)cc1)Nc1ccccc1	0	0	0	0	0	0	-
COc1cccc(-c2nc3ccc([N+](=O)[O-])cc3o2)c1	0	0	0	0	0	0	-
O=C(Nc1ccc(Cl)cn1)C1CCN(c2ncnc3c2nc2n3CCCCC2)CC1	0	0	0	0	0	0	-
CCCCCNC(=O)C(c1ccccc1)n1c(=O)c(-c2cc3ccccc3[nH]2)nc2ccccc21 (stereo not drawn)	-	-	-	-	0	-	-
Cc1ccc(S(=O)(=O)N2CCOCC2)cc1NC(=O)COC(=O)c1ccc(Br)cc1	-	42	0	-	0	0	31
C[C@H]1CCCN1c1ccc2c(c1)O[C@@H]1CCN(C1)S2(=O)=O	-	-	-	-	0	-	-
SMILES	EBNA-1 inhibitor	PAFAH2 FP inh	PAFAH1B3 inh	ZTA DNA inh	rCAG RNA binder	PAFAH1B2 inh	PAFAH2 confirm
Nc1nnc(CC(=O)N/N=C\c2ccc(-c3cccc(Cl)c3)o2)s1	0	48	0	0	0	0	0
Cc1ccc(NC(=O)COC(=O)c2ccc(CN3CCCC3=O)cc2)cc1C	-	92	0	-	0	0	85
O=c1oc(-c2ccco2)nc2sc3c(c12)CCCC3	0	72.1	0	0	0	0	63.5
O=C(/C(=N/O)c1ccccc1)c1ccccc1	-	0	0	-	0	0	-
CCOC(=O)c1cc(C(=O)c2cc(Br)ccc2O)coc1=N	0	0	0	0	0	0	-
O=C(COC(=O)CCCN1C(=O)c2cccc3cccc(c23)C1=O)Nc1ccc(Cl)cc1	0	47.7	0	0	0	0	0
CCOc1ccc(C(=O)NC(=S)Nc2ccc(NC(=O)CC)cc2)cc1[N+](=O)[O-]	0	0	0	0	0	0	-
COc1ccc(C(=O)OCC(=O)Nc2cc(S(=O)(=O)N3CCOCC3)ccc2N2CCCC2)cc1	0	38	0	0	0	0	33
O=C(NCc1ccc(C(=O)N2CCCN(Cc3ccccc3)CC2)cc1)c1cccc(Br)c1	-	-	-	-	0	-	-
CCOc1ccc(NC(=O)Nc2ccc3nsnc3c2)cc1	0	0	0	0	0	0	-
O=C(COC(=O)COc1ccc(Br)cc1)Nc1ccc2c(c1)OCCO2	-	0	0	0	0	0	-
COc1ccc(-c2n[nH]c(=S)n2-c2ccc(C)cc2C)cc1	0	0	0	0	0	0	-
NC(=S)n1[nH]c(-c2ccc([N+](=O)[O-])cc2)c(N=Nc2cccc(Cl)c2)c1=O	-	36.3	0	-	0	0	0
COC(=O)c1cc(-c2ccccc2OC)c(=O)n2c1CCC2	-	-	-	-	0	-	-
O=C(O)c1cccc(-c2nnn(Cc3ccccc3Cl)n2)c1	0	84	0	0	0	0	0
CCOc1ccc(OCCOCCNCCOC)cc1	0	0	0	0	0	0	-

High-throughput results deposited in PubChem BioAssay by The Scripps Research Institute Molecular Screening Center.
